Laboratory results as given in paper PMC5540273 (PLoS ONE, 2017).

Tests used:
Conditions in all cases: concentration: 1 μM, replicates: in singlicate; n = 1
[1] = tested on: FGFR4
[2] = tested on: FGR
[3] = tested on: FLT1
[4] = tested on: FLT3-autoinhibited
[5] = tested on: FLT3
[6] = tested on: FLT4
[7] = tested on: FRK
[8] = tested on: FYN
[9] = tested on: GAK
[10] = tested on: T1, GCN2(Kin.Dom.2,S808G)
T1 construct: gene EIF2AK4

[11] = tested on: GRK1
[12] = tested on: T2, GRK2
T2 construct: gene ADRBK1

[13] = tested on: T3, GRK3
T3 construct: gene ADRBK2

[14] = tested on: GRK4
[15] = tested on: GRK7
[16] = tested on: GSK3A
[17] = tested on: GSK3B
[18] = tested on: T4, HASPIN
T4 construct: gene GSG2

[19] = tested on: HCK
[20] = tested on: HIPK1
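Also: KINOMEscan kinase panel screen.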

SMILES | %Inh [1] | %Inh [2] | %Inh [3] | %Inh [4] | %Inh [5] | %Inh [6] | %Inh [7] | %Inh [8] | %Inh [9] | %Inh [10] | %Inh [11] | %Inh [12] | %Inh [13] | %Inh [14] | %Inh [15] | %Inh [16] | %Inh [17] | %Inh [18] | %Inh [19] | %Inh [20]
CC(C)(C)c1ccc(-n2cnc3c(N)ncnc32)cc1 [SKF-97263] | 10% | 30% | 7% | 17% | 6% | 15% | 0% | 2% | 9% | 11% | 3% | 0% | 0% | 24% | 0% | 31% | 4% | 64% | 13% | 19%
Nc1nc(-c2cccnc2)c(-c2ccnc3ccccc23)s1 [GW684083] | 0% | 24% | 29% | 0% | 16% | 0% | 5% | 12% | 77% | 24% | 0% | 1% | 39% | 8% | 0% | 11% | 7% | 83% | 0% | 11%
Cc1ccc(O)cc1Nc1cc(C(F)(F)F)nc2ccc(-c3ccncc3)cc12 [GW630823] | 5% | 22% | 14% | 0% | 27% | 13% | 14% | 7% | 4% | 0% | 0% | 0% | 0% | 0% | 0% | 5% | 0% | 0% | 18% | 8%
CN1c2ccc(-c3ccc(C(=O)NCCO)cc3)cc2-c2[nH]ncc2S1(=O)=O | 8% | 34% | 11% | 20% | 37% | 7% | 1% | 15% | 21% | 34% | 4% | 0% | 0% | 1% | 22% | 8% | 32% | 21% | 16% | 67%
COC(=O)c1c(-c2ccccc2)c2cc(Cl)ccc2c(=O)n1Cc1ccc(S(C)(=O)=O)cc1 | 6% | 0% | 0% | 2% | 0% | 8% | 22% | 0% | 100% | 0% | 0% | 0% | 15% | 12% | 15% | 0% | 0% | 27% | 14% | 14%
C[C@@H]1CCN(C(=O)CO)C[C@@H]1N(C)c1ncnc2[nH]ccc12 | 0% | 0% | 0% | 0% | 0% | 0% | 3% | 0% | 0% | 7% | 16% | 17% | 22% | 0% | 25% | 0% | 0% | 8% | 25% | 15%
CCc1nc(-c2cccc(C)c2)c(-c2ccnc(NC(=O)c3ccccc3)c2)s1 | 0% | 35% | 0% | 1% | 0% | 8% | 0% | 0% | 33% | 0% | 0% | 25% | 7% | 0% | 17% | 0% | 0% | 0% | 27% | 25%
COc1cc2c(Nc3cccc(NC(=O)c4ccccc4)c3)ncnc2cc1OCCCN1CCOCC1 [GSK223810] | 3% | 0% | 61% | 0% | 6% | 28% | 17% | 24% | 16% | 0% | 0% | 14% | 0% | 15% | 0% | 0% | 0% | 0% | 0% | 0%
CN1CCC(n2cnc(-c3ccc(F)cc3)c2-c2ccnc(NC3CCNCC3)n2)CC1 [SB-229482] | 0% | 0% | 0% | 0% | 27% | 0% | 0% | 1% | 0% | 0% | 11% | 33% | 1% | 26% | 29% | 0% | 17% | 16% | 3% | 32%
OCCOCCn1ccc2ncnc(Nc3ccc(Oc4cccc(Cl)c4)c(Cl)c3)c21 | 0% | 2% | 0% | 0% | 0% | 0% | 0% | 0% | 0% | 0% | 9% | 0% | 0% | 0% | 0% | 9% | 0% | 0% | 9% | 16%
